Bioassay records deposited in PubChem by Sanford-Burnham Center for Chemical Genomics.
HIF-2a inh – blocks HIF-2a reporter activity; 786-0 RCC cells HIF-2a reporter, luciferase luminescence, overnight; inhibition, % at 18.8 µM; actives 0.72% (n = 360,000); AID 624352;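 active = inhibition of the luminescence signal of 40% or more relative to plate controls, in a single-dose primary screen at 18.75 µM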
CF NFkB inh – cystic fibrosis NF-kB activation inhibition | actives 0.86% (n = 360,000) | inhibition, % at 5 µM | KKLEB NF-kB-GFP reporter, PAF-induced, GFP fluorescence overnight;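 active = at least 50% inhibition at 5 µM, scaled per plate between neutral and stimulator controls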;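 note: PAF is a Pseudomonas aeruginosa culture filtrate used as stimulus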
Peg3 promoter – Peg3 promoter activity inhibition. inhibition, % at 20 µM. AID 588405. actives 1.7% (n = 360,000). HeLa PEG-Prom luciferase reporter, luminescence, overnight;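 active = inhibition of at least 50% at 20 µM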
PPC-1+TRAIL kill – PPC-1 cancer cell killing with TRAIL present | PPC-1 cells + TRAIL, ATPLite viability luminescence | cell killing (% activity), % at 4 µM or 5 µM | actives 0.41% (n = 220,000);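 active = cell killing above 50% in the first pass at 4 µM, then a duplicate retest at 5 µM averaging 50% or more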
C8 TRAIL sens – sensitizes caspase-8 expressing cells to TRAIL. NB7+C8 cells + TRAIL, ATPlite viability luminescence. inhibition (viability loss, TRAIL sensitization), % at 10 µM. actives 1% (n = 360,000);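 active = compounds causing at least 50% loss of cell viability in the single-dose screen, relative to plate controls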
KKLEB tox – reduces viability of KKLEB cystic fibrosis airway cells. actives 0.36% (n = 360,000). AID 602141. activity change (cytotoxicity), % at 5 µM. KKLEB CF airway cells viability, ATPlite luminescence, overnight; active compounds read low; cells stimulated with P. aeruginosa culture filtrate;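 active = corrected activity change at or below -50% at 5 µM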
Large screens that a line does not name were inactive. The list is not random: actives were taken first. Their share in the collection is about 3.1%.

CCOC(=O)[C@@H]1[C@H]2COc3ccc(Br)cc3[C@@H]2N2C(=O)N(c3ccc(C)cc3)C(=O)[C@]12C	none (no result: PPC-1+TRAIL kill)
CC12CCCC[C@@H]1CCC1C2CCC2(C)C1CC[C@@]2(O)CNCCO (stereo partly drawn)	Peg3 promoter 110 (no result: PPC-1+TRAIL kill)
O=C(O)c1cccc(NC(=O)C2CCCO2)c1 (stereo not drawn)	none
NC(=O)c1ccccc1NC(=O)/C=C/C(=O)O	none
CC(=O)N1CCN(S(=O)(=O)c2cccc(C(=O)Nc3cc(C(F)(F)F)ccc3N3CCOCC3)c2)CC1	none (no result: PPC-1+TRAIL kill)
O=C(O)c1cccc(S(=O)(=O)Nc2ccc3c(c2)CCC3)c1	none (no result: PPC-1+TRAIL kill)
COc1ccc(S(=O)(=O)N2CCCC2CNC(=O)C(=O)Nc2ccc(C)cc2)cc1 (stereo not drawn)	none (no result: PPC-1+TRAIL kill)
COc1cc2sc3ccc(C#CC4(O)CCCCC4)cc3c(=O)c2cc1OC	C8 TRAIL sens 75 (no result: PPC-1+TRAIL kill)
COc1ccc(Cn2c(O)c(C=Nc3ccccc3C(=O)O)c3ccccc3c2=O)cc1	none
O=C(Cc1ccccn1)c1ccc(Cl)cc1	none (no result: PPC-1+TRAIL kill)
CC(C)(C)c1ccc2cccc(F)c2n1	none (no result: PPC-1+TRAIL kill)
CNC(=O)C1Cc2c(-c3ccccc3Oc3ccccc3)ccnc2O1 (stereo not drawn)	none (no result: PPC-1+TRAIL kill)
COc1ccc(C(C(=O)NC2CCCCC2)N(C(=O)c2cccs2)c2ccc3c(c2)OCO3)cc1 (stereo not drawn)	KKLEB tox -70
Cc1ccc(S(=O)(=O)C=CS(=O)(=O)c2ccc(C)cc2)cc1	HIF-2a inh 52, CF NFkB inh 96, Peg3 promoter 95 (no result: PPC-1+TRAIL kill)
C[C@@]12CCC=C[C@H]1[C@H](c1ccc3ccccc3c1)N(Cc1ccccc1)C2=O	none
CC(C)N(C(=O)N1CCN(c2ccnc3cc(Cl)ccc23)CC1)C(C)C	Peg3 promoter 54 (no result: PPC-1+TRAIL kill)
CN(C)CC/C=C1\c2ccccc2Sc2ccc(Cl)cc21	none
CCOC(=O)c1csc(-c2csc(CCNC(=O)c3ccccc3)n2)n1	none (no result: PPC-1+TRAIL kill)
N#C/C(=C\c1ccc(Oc2ccc(C(F)(F)F)cc2[N+](=O)[O-])cc1)c1nc2ccccc2[nH]1	none
COc1ccc(NC(=O)/C(Cl)=C(/Cl)S(=O)(=O)Cc2ccc(C)cc2)cn1	HIF-2a inh 96, CF NFkB inh 87, Peg3 promoter 105, KKLEB tox -71
C[C@@H]1CN([C@H](C)CO)C(=O)CCCn2cc(nn2)CO[C@H]1CN(C)C(=O)Nc1cccc(C(F)(F)F)c1	none (no result: PPC-1+TRAIL kill)
Cc1cccc(C)c1-c1ccc(CN2C(CC(C)C)C(=O)N(Cc3cn(CCO)nn3)CCS2(=O)=O)cc1 (stereo not drawn)	Peg3 promoter 58 (no result: PPC-1+TRAIL kill)
CC(C)(C)c1ccc(/C=C2\SC(=O)N(CCNC(=O)c3cccc(S(=O)(=O)N4CCOCC4)c3)C2=O)cc1	C8 TRAIL sens 58
CCCCNC(=O)C[C@@H]1C[C@@]2(C(=O)OCC)CCC=C2N(Cc2ccc(Cl)cc2Cl)C1=O	none (no result: CF NFkB inh, Peg3 promoter, PPC-1+TRAIL kill, KKLEB tox)
CC1=NNC(=O)C1CC(=O)N/N=C/C(Br)=C/c1ccccc1 (stereo not drawn)	none
CCCCNC(=O)c1cn(C)c2ccc(S(=O)(=O)N3CC(C)CC(C)C3)cc2c1=O (stereo not drawn)	C8 TRAIL sens 56.5 (no result: PPC-1+TRAIL kill)
CN1C(=O)/C(=C\c2ccccc2F)Sc2ccc(C(=O)NC3CCN(Cc4ccccc4)CC3)cc21	Peg3 promoter 58 (no result: PPC-1+TRAIL kill)
CCOC(=O)C1(C)CCCCN1C(=O)c1cccc(Cl)c1 (stereo not drawn)	none (no result: PPC-1+TRAIL kill)
COCCn1c(C)cc(C(=O)COC(=O)c2ccc[nH]c2=O)c1C	Peg3 promoter 52
COc1ccccc1NS(=O)(=O)c1ccc(OC)c(OC)c1	none
CCOc1ccc(OCC(=O)Nc2cc(Cl)ccc2-n2cncn2)cc1	none (no result: PPC-1+TRAIL kill)
CCOc1ccc2nc3cc(N=Nc4ccc(N)nc4N)ccc3c(N)c2c1	Peg3 promoter 74, C8 TRAIL sens 79 (no result: PPC-1+TRAIL kill)
COc1cc(C2Nc3ccccc3C(=O)N2c2ccc3c(c2)OCCO3)ccc1OCC(C)C (stereo not drawn)	C8 TRAIL sens 55
CN=CC1=C(O)c2ccccc2C1=O	none
Cn1c2ccccc2c(=O)c2ccc(C#CC3(O)CCCCC3)cc21	Peg3 promoter 70, C8 TRAIL sens 86 (no result: PPC-1+TRAIL kill)
CC(NS(=O)(=O)OCC(Cl)(Cl)Cl)c1ccc(Br)cc1 (stereo not drawn)	none (no result: PPC-1+TRAIL kill)
CCN1C[C@@H]2[C@@H]3C(=O)N(C)C(=O)[C@@H]3[C@](Cc3ccccc3)(C1=O)N2C(=O)c1ccc(Cl)c(Cl)c1	none (no result: PPC-1+TRAIL kill)
CNC(=O)C[C@@H]1CC[C@@H]2[C@H](COC[C@H](O)CN2S(=O)(=O)c2ccccc2Cl)O1	none (no result: CF NFkB inh, Peg3 promoter, PPC-1+TRAIL kill, KKLEB tox)
Cc1ncc(CO)c2c1Oc1nc(-c3ccccc3)nc(SCC(=O)Nc3cccc(O)c3)c1C2	Peg3 promoter 64.5 (no result: PPC-1+TRAIL kill)
c1ccc(-c2cc3n(c2)CCc2ccccc2-3)cc1	CF NFkB inh 56.9
